Laboratory results: PubChem BioAssay AID1347120 (National Center for Advancing Translational Sciences (NCATS), 2019)
Hit rate of the full screen: of about 390,000 compounds, about 930 (0.24%) were called active. A call without a number means that no potency is given here. Another 5% or so got no clear call; they are omitted. The call rests on the fitted dose curve; in most records, active means well fitted activation curve with a large enough effect; inconclusive means small, poorly fitted or top-dose-only effect; inactive means no such curve, though single readings can be large or run the other way. The sample as a whole holds a higher share of actives than the screen did.

Assay: qHTS for Suppressors of FUS Proteinopathy: Primary screen using FUS-linked yeast assay; further: nearly all actives have a fitted effect of over 55% in size
Conditions: S. cerevisiae FUS-expressing, OD600, 24 h; Potency: growth rescue; series mostly up to 76.6 µM
Description: Several widespread neurodegenerative diseases, including Alzheimer disease, Huntington disease, Frontotemporal Lobar Degeneration (FTLD) and Amyotrophic Lateral Sclerosis (ALS), share a common pathological feature, namely accumulation of specific protein aggregates in diseased tissue. These diseases which is associated with protein misfolding (proteinopathies) have become increasingly problematic as the population ages and life expectancies are extended. Most proteinopathies are currently incurable, a situation confounded by the fact that the basis of neurodegeneration is generally poorly understood. There exists urgent and significant need to find therapeutics that can inhibit the toxicity associated with protein aggregation. A novel approach to understand the underlying mechanisms of neurodegenerative diseases has recently emerged in which the disease conditions are modeled in the yeast (Saccharomyces cerevisiae), a tractable eukaryotic organism with conserved protein quality control mechanisms. Yeast offers quick and reliable genetic manipulations and can be easily tailored to high-throughput screening (HTS).
For this project, a yeast model of the FUS proteinopathies (a spectrum of neurodegenerative diseases that include ALS and a subtype of FTLD) was generated and employed. The cytoplasmic accumulation of the DNA/RNA-binding protein FUS (also known as TLS) is causative to both familial and sporadic forms of ALS and FTLD. This yeast model recapitulates neuronal pathology by showing severe cytotoxicity associated with cytoplasmic accumulation of FUS aggregates and a specific interaction between FUS and TDP-43, another ALS-associated protein. […] Specifically, the cellular accumulation of misfolded FUS that disrupts RNA homeostasis in both yeast and higher eukaryotes. This model was validated to be suitable for quantitative HTS (qHTS) use for finding genetic or chemical factors that restore growth. […] Identified compounds that inhibits FUS-yeast toxicity is flagged, re-acquired, and validated for further investigation and optimization.
NIH Chemical Genomics Center [NCGC]
NIH Molecular Libraries Probe Production Centers Network [MLPCN]
Assay Submitter (PI): Frank Shewmaker PhD, Uniformed Services University of the Health Sciences
Compound CP55940 was used as the positive control. Column 1 was treated with CP55940 titration from 92uM (final concentration, 1:2 dilution), while Column 2 was treated with top dose 92uM. Columns 3 and 4 were treated with DMSO only as negative control to assess background and noise signal.
Four hundred fifty microliter of cultured yeast (in 20mL rich medium) provided by Dr. Shewmaker lab was incubated at 30C at 99% humidity for 3hr. The culture was then spun down at 4000rpm for 5min and the cell pellet was resuspended in 2mL of Sdmin Media + ALU(330) + 2.5% Raffinose. One hundred microliter of the suspension was added to 900uL of water and OD of the solution was obtained. Twenty mL of responding medium (provided by Shewmaker lab) + 2.5% raffinose was added to ensure cell density of 0.1; the solution was incubated overnight. Working cell solution (FUS-yeast in Sdmi + Sdmi + 1X ALU + 2% galactose media) was prepared (final OD at 0.005) and 3uL was dispensed in a 1536-well Aurora high based clear bottom assay plates. Controls and library compounds (at various final concentrations from 40uM to 0.32uM) were added using a 1536-well pin array using the Kalypsys pin-tool. The plates were then incubated for 24hrs in a cell-culture incubator (30C; 99% humidity). Absorbance at 600nm was then read using the PerkinElmer ViewLux plate reader.
Potency means the concentration at half of the fitted maximal effect.

Row | SMILES | Potency
1 | Cc1ccc(Nc2cc(=O)n(C3CCCCC3)c(=O)[nH]2)cc1C | inactive
2 | CCN1CCN(c2cc(C)c3cc(NC(=O)c4cc(Cl)ccc4OC)ccc3n2)CC1 | inactive
3 | CCN1C(=O)[C@H]2[C@@H](c3ccc(-c4ccc(OC)cc4)cc3)N[C@@](Cc3ccccc3)(C(=O)OC)[C@H]2C1=O | inactive
4 | CCN(CCCNC(=O)c1cc2c(=O)n(CC)c3ccccc3c2s1)Cc1ccccc1 | inactive
5 | Cn1c(=O)c(=O)n(C)c2cc(NC(=O)c3ccccc3Br)ccc21 | inactive
6 | CCCCCN(C(=O)CCC(=O)OCC(=O)NCc1ccc(OC)cc1)c1c(N)n(CCCC)c(=O)[nH]c1=O | inactive
7 | COc1ccc(N2CCN(c3cc(C)nc4nncn34)CC2)cc1 | inactive
8 | O=C(CN1CCOCC1)Nc1c(Cl)cc(Cl)cc1Cl | inactive
9 | COc1cccc(OC)c1OCCN1CCN(C(=O)c2ccco2)CC1 | inactive
10 | O=C(CCS(=O)(=O)c1cc(Br)cc2c1N(C(=O)C1CC1)CC2)Nc1ccc(Br)cc1F | inactive
11 | COc1ccc(-c2cn3c(n2)sc2cc(C(=O)Nc4ccccc4F)ccc23)cc1 | inactive
12 | Cc1nnc(N2CCC(C(=O)Nc3ccc(F)cc3)CC2)c2nn(-c3ccc(Cl)cc3)c(C)c12 | inactive
13 | COc1ccc(-c2cc(-c3nc(-c4cc(OC)c(OC)c(OC)c4)no3)[nH]n2)c(OC)c1 | inactive
14 | CCN(c1ncnc2c1cnn2-c1ccc(C)cc1)C1CCCCC1 | inactive
15 | CC(=O)Nc1ccc(NC(=O)CCCc2nc(-c3ccc(C(C)(C)C)cc3)no2)cc1 | inactive
16 | CCOC(=O)N1CCC(NC(=O)c2cnn(-c3cccc(C)c3)c2C2CCN(C(=O)OC(C)(C)C)CC2)CC1 | inactive
17 | CCN(CC)S(=O)(=O)c1ccc2c(c1)N(CC(=O)NCC(C)c1ccccc1)C(=O)CO2 (stereo not given) | inactive
18 | COc1ccc2c(c1)Cc1sc(NC(=O)c3ccccc3Br)nc1-2 | 28.2 µM (active)
19 | CON(C)S(=O)(=O)c1ccc2c(c1)NC(=O)C1CCCN21 (stereo not given) | 28.2 µM (active)
20 | COc1ccccc1C1/C(=C(/O)c2ccc(OC(C)C)cc2)C(=O)C(=O)N1c1cc(C)on1 (stereo not given) | 20 µM (active)
21 | Cc1ccc(Cl)cc1N(C)C(=O)Cn1nc(Cc2cccnc2)c2ccccc2c1=O | inactive
22 | Cc1nc(SCCOc2ccc(Cl)cc2)[nH]c(=O)c1Cc1ccccc1 | inactive
23 | CC(C)(C)OC(=O)C[C@@H]1C/C=C\C[C@@H](CC(=O)N[C@H](CO)Cc2ccccc2)C(=O)NCCOC1=O | inactive
24 | CN1C(=O)c2[nH]nc(-c3ccc(F)cc3)c2C1c1ccccn1 (stereo not given) | inactive
25 | COCCCNc1ccn2nc(-c3ccc(CC(C)C)cc3)cc2n1 | 25.1 µM (active)
26 | CCOc1cccc2sc(N3CCN(C(=O)C4CC4)CC3)nc12 | inactive
27 | Cc1ccc(C)c(Cn2c(CCCNC(=O)C3CCCCC3)nc3ccccc32)c1 | inactive
28 | CCc1ccccc1NC(=O)CSc1nnc(-c2ccccc2)c(-c2ccccc2)n1 | inactive

Row | SMILES | Potency
29 | Cc1ccc(Nc2ccc3cc(S(=O)(=O)N4CCCCC4)ccc3n2)cc1F | inactive
30 | CCCCOc1ccc(CN2C(=O)C(=O)c3cc(Br)cc(C)c32)cc1OC | inactive
31 | CCN(CC)C(=O)CSc1nc2cc3c(cc2c(=O)n1CCCC(=O)NCc1ccc2c(c1)OCO2)OCO3 | inactive
32 | CC(=O)c1sc(N2C(=O)c3oc4ccccc4c(=O)c3C2c2ccc(C)cc2)nc1C (stereo not given) | inactive
33 | CN(C(=O)c1ccc2c(c1)N(Cc1cccc(Cl)c1)C(=O)c1ccccc1S2=O)C1CCCCC1 (stereo not given) | inactive
34 | CCOc1ccccc1N(CC)C(=O)Nc1cn(C)c(=O)c2ccccc12 | inactive
35 | CCc1cc2c(cc3c(=O)n(CC(=O)NCCc4ccc(OC)c(OC)c4)ncn32)s1 | inactive
36 | CCOC(=O)N1CCN(C(=O)C[C@H]2C[C@@]3(C(=O)OC)C(=C[C@H](C(C)(C)C)O[C@@H]3C)N(Cc3ccc(Cl)cc3Cl)C2=O)CC1 | 6.31 µM (active)
37 | CC(C)c1ccc(NC(=O)c2ccc3c(O)c(S(=O)(=O)c4ccccc4)c(=O)[nH]c3c2)cc1 | inactive
38 | CCN(CC(=O)Nc1cccc(S(N)(=O)=O)c1)Cc1nc2ccccc2c(=O)[nH]1 | inactive
39 | CCN(CC)c1nn2c(=O)c(C(=O)NCCc3ccccc3)cnc2s1 | inactive
40 | CC(C)CCn1c(CN(C)Cc2ccccc2)nc2c1c(=O)n(C)c(=O)n2C | inactive
41 | CCCCc1nn2c(=O)cc(COC(=O)c3ccc(NC(=O)c4ccccc4C)cc3)nc2s1 | inactive
42 | NS(=O)(=O)c1ccc(CCNC(=O)CCCCCn2c(=O)[nH]c3ccccc3c2=O)cc1 | inactive
43 | O=C(Nc1nc2c(s1)CCCC2)c1ccccc1F | inactive
44 | CCC(C(=O)Nc1cccc(-c2nc3cccnc3s2)c1C)c1ccccc1 (stereo not given) | inactive
45 | COP(=O)(O)CNC(=O)OCc1ccccc1 | inactive
46 | Cc1ccc2[nH]c(=O)c(CN(CC3COCCO3)C(=O)Nc3ccccc3C)cc2c1 (stereo not given) | inactive
47 | COc1ccc(OCCCn2c(C)nc3cc(C)c(C)cc32)cc1 | inactive
48 | CC(C)(C)c1ccc(C(=O)Nc2ccc3c(c2)CCCN3C(=O)c2cccs2)cc1 | inactive
49 | CC(C)NC(=O)Nc1cccc2c1O[C@@H](CN(C)S(=O)(=O)c1ccc(F)cc1)[C@@H](C)CN([C@H](C)CO)C2=O | inactive
50 | O=C(CSc1nccn1Cc1ccc(Cl)cc1)NCc1ccccc1 | inactive
51 | CC(C)Cc1ccc(-c2cc3nc(NCc4cccc(Cl)c4)ccn3n2)cc1 | inactive
52 | CCN(C(=O)CSc1nnc(C)n2c1cc1occc12)c1ccccc1 | inactive
53 | CSc1ccccc1NC(=O)CCS(=O)(=O)c1nc(-c2cccs2)cc(C(F)(F)F)n1 | inactive
54 | COc1ccccc1-c1cc2nc(NCc3cccc(Cl)c3)ccn2n1 | inactive
55 | COC(=O)[C@]12C[C@H](CC(=O)NCC34CC5CC(CC(C5)C3)C4)C(=O)N(Cc3ccc(Cl)cc3Cl)C1=C[C@H](COCc1ccccc1)O[C@@H]2C | inactive
